Among the data in PubChem BioAssay (Tox21) are Potency values, retold here.

“And” between values parts separate entries of the source, which are not always exact repeats. Identical values can stand only once. Results filed as inconclusive are left out. Entries that show only a call come without a potency. The source made the active and inactive calls. Calls follow the shape of the dose curve; as a rule, active = well fitted cell-killing curve with a large enough effect in the repeat runs; inconclusive = weak or mixed curves, or effect the other way; inactive = flat fitted curve, though single readings scatter.
Potency is read from the fitted curve at half-maximal effect.

The nature of the test: cAMP Responsive Elements (CRE) small molecule antagonists, cell-based qHTS assay: qHTS cell viability counter screen (AID 2060913). Also: nearly all actives have a fitted effect of over 40% in size. The conditions noted are these: CRE-bla HEK293T viability, CellTiter-Glo luminescence, 5 h; series mostly up to 92.4 µM. The source says:
U.S. Tox21 Program National Center for Advancing Translational Sciences [NCATS] Division of Preclinical Innovation [DPI] U.S. Environmental Protection Agency [EPA] National Institutes of Environmental Health Sciences [NIEHS] National Toxicology Program [NTP] U.S. Food and Drug Administration [FDA] Tox21 Assay Overview: CREB (cyclic-AMP Responsive Element Binding Protein) is a cellular transcription factor. It binds to certain DNA sequences called cAMP Responsive Elements (CRE) and regulates the transcription of the genes. […] This cell line can be used to find agonists/antagonists of the cyclic AMP signaling pathway. The activation of the report gene under culture conditions can be detected by fluorescence intensity. This cell line has been used to screen the Tox21 10K compound library to identify agonists that induce oxidative stress. The cytotoxicity of the Tox21 compound library against the CRE-bla cell line was tested in parallel by measuring the cell viability using CellTiter-Glo assay (Promega, Madison, WI) in the same wells.
Tox21 Assay Protocol Summary: CRE-bla Hek 293T cells were suspended in assay medium (DMEM containing 10% dialyzed FBS, 0.1 mM NEAA, 1 mM sodium pyruvate and 25 mM HEPES) and dispensed at 2,000 cells/4 uL /well into 1536-well black wall/clear bottom plates using a Multidrop Combi (ThermoFisher Scientific, Waltham, MA) dispenser. After the assay plates were incubated at 37 C/5% CO2 for 18 hrs, 23 nL of compounds dissolved in DMSO, positive controls or DMSO only was transferred to the assay plate by a pintool workstation (Kalypsys, San Diego, CA), followed by addition of 1 uL of 1.25uM NKH477 (0.25 uM as final concentration) in assay medium using a Flying Reagent Dispenser (Aurora Discovery, San Diego, CA). The plates were incubated at 37 C and 5% CO2 for 3 hrs. Then 1 uL of LiveBLAzer B/G FRET substrate (Invitrogen, Carlsbad, CA) was added to each well using Bioraptr Flying Reagent Dispenser (FRD, Aurora Discovery, San Diego, CA). The plates were incubated at room temperature for 2 h, then fluorescence intensities were measured using an Envision plate reader (PerkinElmer, Shelton, CT) at Excitation 405nm, Emission 460nm and 530nm. The % activity was determined from the ratio of 460nm/530nm. For cell viability readout that measures cytotoxicity, 4 uL /well of CellTiter-Glo reagent was added into the assay plates using Bioraptr FRD. After 30 min incubation at room temperature, the luminescence intensity in the assay plates was measured using a ViewLux (PerkinElmer, Shelton, CT) plate reader.
Consider `CCC[CH2][Sn]([Cl])([CH2]CCC)[CH2]CCC`, for which the Potency is 3.86 µM (active) and 7.7 µM (active).

`C/C=C/CC#N`: the Potency result is “inactive”.

As to `O=C(Cc1ccccc1)c1ccccc1`, the Potency result was “inactive”.

As to `c1ccc(-c2ccccc2)cc1`, the Potency result is “inactive”.

Take `CC1CN1P(=O)(N1CC1C)N1CC1C` (stereo not given): the Potency entry was “inactive”.

With `O=c1[nH]c2cc(Cl)ccc2n1C1CCNCC1`, the Potency entry is “inactive”.

`CNC(=S)S`: the Potency result is “inactive”.

With `C[C@]12CC[C@H]3[C@@H](CCC4=CC(=O)CC[C@@H]43)[C@@H]1CC[C@@H]2OC(=O)CCc1ccco1`, the Potency entry was “inactive”.

With `Cc1cccc(C)c1NC(=O)CN1CCCC1=O`, the Potency result was “inactive”.

In the case of `CCC(CC)(CNC(=O)CCCO)c1cccc(OC)c1`, the Potency result is “inactive”.

With `NCCCNCCCN`, the Potency result was “inactive”.

As for `Nc1ccc(Cl)cc1N`, the Potency result is “inactive”.

Consider `COC(=O)c1ccccc1S(=O)(=O)NC(=O)N(C)c1nc(C)nc(OC)n1`, for which the Potency result was “inactive”.

On to `C1CCC(NC2CCCCC2)CC1`, for which the Potency entry was “inactive”.

With `NCC1(CC(=O)O)CCCCC1`, the Potency result is “inactive”.

In the case of `S=c1[nH]c2ccccc2[nH]1`, the Potency result is “inactive”.

Turning to `CN(C)NC(=O)CCC(=O)O`, the Potency entry was “inactive”.

As to `O=C1CC[C@@]2(O)[C@H]3Cc4ccc(O)c5c4[C@@]2(CCN3CC2CC2)[C@H]1O5`, the Potency result is “inactive”.

Take `C=CCN=C=S`: the Potency result is “inactive”.

In the case of `Cl/C=C\CCl`, the Potency entry was “inactive”.

Turning to `O=c1[nH]c2ccccc2o1`, the Potency result is “inactive”.

Turning to `CC(C)[C@@H](C(=O)O[C@@H](C#N)c1cccc(Oc2ccccc2)c1)c1ccc(Cl)cc1`, the Potency result was “inactive”.

Turning to `COc1ccc2c(C(=O)c3ccc(Cl)cc3)c(C)n(CC(=O)O)c2c1`, the Potency result is “inactive”.

Regarding `BrCC1CO1` (stereo not given), the Potency result is “inactive”.

Consider `O.O.O.O.O.O.O=S(=O)([O-])[O-].[Ni+2]`, for which the Potency entry is “inactive”.

`Fc1cccc(Cl)c1CCl`: the Potency result was “inactive”.

With `CC1(C)[C@H](/C=C2\CCSC2=O)[C@@H]1C(=O)OCc1coc(Cc2ccccc2)c1`, the Potency result is “inactive”.

Take `NC(=O)CCl`: the Potency entry was “inactive”.

With `C[C@H]1C(=O)O[C@@H]2CCN3CC=C(COC(=O)[C@](C)(O)[C@]1(C)O)[C@H]23`, the Potency entry was “inactive”.

On to `Cc1cccc(N=Nc2ccc(N(C)C)cc2)c1`, for which the Potency result is “inactive”.

Consider `CCCCCBr`, for which the Potency entry was “inactive”.

Consider `O=C(O)c1nn(Cc2ccc(Cl)cc2Cl)c2ccccc12`, for which the Potency entry was “inactive”.

`FC(Cl)(Cl)C(F)(Cl)Cl`: the Potency entry was “inactive”.

As to `O=C1NCN(c2ccccc2)C12CCN(CCCOc1ccc(F)cc1)CC2`, the Potency result was “inactive”.

Consider `O=NN1CCOCC1`, for which the Potency entry was “inactive”.

Consider `O=C(N[C@H]1N=C(c2ccccc2F)c2cccc3c2N(CC3)C1=O)c1cc2ccccc2[nH]1`, for which the Potency result is “inactive”.

As for `CCC[N+](=O)[O-]`, the Potency entry was “inactive”.

Turning to `O=C(O)c1ccc2[nH]cc(CCCCN3CC=C(c4ccccc4)CC3)c2c1`, the Potency entry was “inactive”.

In the case of `ClC1=C(Cl)C2(Cl)C3C(Cl)C(Cl)CC3C1(Cl)C2(Cl)Cl` (stereo not given), the Potency was 60.9 µM (active).

Consider `N#Cc1sc2c(=O)c3ccccc3c(=O)c=2sc1C#N`, for which the Potency is 61.1 µM (active).
